# Reference: PubChem BioAssay (NCATS)
# “And” between values parts separate entries of the source, which are not always exact repeats. Identical values can stand only once. Records with an inconclusive call do not appear. The source made the active and inactive calls. Unless noted, the call rests on the fitted dose curve; in most records, active means well fitted curve in the direction sought with a large enough effect; inconclusive means small, poorly fitted or top-dose-only effect, or another doubt; inactive means no such curve, though single readings can be large; an effect the other way counts as inactive or inconclusive.
# Tests used:
# [1] = target: Cytochrome P450 2C9 (Homo sapiens) (UniProt P11712); assay: Cytochrome P450 family 2 subfamily C member 9 (CYP2C9) small molecule antagonists: luciferase biochemical (cell-free) qHTS assay (AID 1645842; active means well fitted curve in the direction sought with a large enough effect in the repeat runs; an effect the other way counts as inactive or inconclusive; further: potency means the concentration at half of the fitted maximal effect; nearly all actives have a fitted effect of over 55% in size)
# How it was run: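 P450-Glo CYP2C9 system: proluciferin substrate with enzyme in mix containing 0.4% BSA, 10 min at room temperature, then NADPH regeneration solution added and incubated 1 h at 37C. Detection reagent stopped reaction; luminescence read after 20 min as RLU.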
# [2] = target: Catechol O-methyltransferase (Homo sapiens) (UniProt P21964); assay: Confirmatory Screen for Target Class Profiling of Small Molecule Inhibitors of Methyltransferases (AID 1745852; calls by dose curve; further: potency means the concentration at half of the fitted maximal effect); conditions: MTase-Glo luminescence, SAH detection, recombinant enzyme; measured here: COMT max response; stronger effect = lower value
# [3] = target: Guanidinoacetate N-methyltransferase (Homo sapiens) (UniProt Q14353); assay: as above; conditions: activity change, negative = inhibition: at 57.3 µM (top of the series) unless noted
# [4] = target: Nicotinamide N-methyltransferase (Homo sapiens) (UniProt P40261); assay: as above; conditions: MTase-Glo luminescence, SAH detection, recombinant enzyme; measured here: NNMT max response; stronger effect = lower value
# [5] = target: Phenylethanolamine N-methyltransferase (Homo sapiens) (UniProt P11086); assay: as above; conditions: MTase-Glo luminescence, SAH detection, recombinant enzyme; measured here: PNMT max response; stronger effect = lower value
# Papain (Carica papaya) = Papain (Carica papaya) (UniProt P00784); assay: Primary qHTS assay for inhibitors of the protease papain (AID 1645873);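 further: papain turnover of Z-FR-AMC read as the AMC fluorescence gain over 10 min; on the % scale 0 is the no-effect control and ±100 the full control effect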
# [6] = NCATS anti-infectives library activity on the primary C. elegans qHTS viability assay (AID 1745855; calls by dose curve)
# How it was run: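 GFP read-out by 488 nm laser cytometry at day 0, 3 and 7, gated on object perimeter, area and peak intensity, scored viability of PE254-GFP-FLuc worms exposed to compound in S medium with bacterial capsules at 21 °C.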
# [7] = Primary qHTS for inhibitors of nuclear receptor binding SET domain protein 2 (NSD2) in an isogenic RCH-ACV NSD2 p.E1099K mutant (9B) (AID 1645876); further: nearly all actives have a fitted effect of over 70% in size; further: potency means the concentration at half of the fitted maximal effect
# [8] = Primary qHTS for inhibitors of nuclear receptor binding SET domain protein 2 (NSD2) in an RCH-ACV wild type WT cells (2C) (AID 1645877); further: nearly all actives have a fitted effect of over 70% in size; further: potency means the concentration at half of the fitted maximal effect
# Sequence of Papain (Carica papaya) (P00784 whole entry, looked up): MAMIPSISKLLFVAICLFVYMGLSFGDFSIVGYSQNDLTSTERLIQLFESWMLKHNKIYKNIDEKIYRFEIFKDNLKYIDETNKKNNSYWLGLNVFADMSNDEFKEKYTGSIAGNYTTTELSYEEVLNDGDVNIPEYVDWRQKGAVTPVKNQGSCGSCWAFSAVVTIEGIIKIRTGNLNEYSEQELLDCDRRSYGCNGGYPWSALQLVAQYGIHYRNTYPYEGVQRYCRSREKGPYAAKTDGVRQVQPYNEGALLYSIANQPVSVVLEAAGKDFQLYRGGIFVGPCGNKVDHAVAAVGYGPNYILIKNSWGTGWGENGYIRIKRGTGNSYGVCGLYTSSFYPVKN
# Sequence of Phenylethanolamine N-methyltransferase (Homo sapiens) (P11086 whole entry, looked up): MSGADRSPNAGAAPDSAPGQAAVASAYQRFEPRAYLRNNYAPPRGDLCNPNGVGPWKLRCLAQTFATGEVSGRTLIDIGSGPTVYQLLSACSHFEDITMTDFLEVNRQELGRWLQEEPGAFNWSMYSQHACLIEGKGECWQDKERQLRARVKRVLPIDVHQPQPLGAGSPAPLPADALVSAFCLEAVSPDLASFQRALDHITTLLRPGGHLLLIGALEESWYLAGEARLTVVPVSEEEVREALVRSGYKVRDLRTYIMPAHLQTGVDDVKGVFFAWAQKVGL
# Sequence of Catechol O-methyltransferase (Homo sapiens) (P21964 whole entry, looked up): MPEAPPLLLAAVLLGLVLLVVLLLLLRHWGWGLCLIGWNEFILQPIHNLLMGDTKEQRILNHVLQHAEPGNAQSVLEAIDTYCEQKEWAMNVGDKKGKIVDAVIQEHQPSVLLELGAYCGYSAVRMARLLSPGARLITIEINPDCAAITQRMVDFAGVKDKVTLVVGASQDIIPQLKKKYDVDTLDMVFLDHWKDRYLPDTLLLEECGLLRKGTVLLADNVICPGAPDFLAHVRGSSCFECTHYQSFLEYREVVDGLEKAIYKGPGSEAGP
# Sequence of Nicotinamide N-methyltransferase (Homo sapiens) (P40261 whole entry, looked up): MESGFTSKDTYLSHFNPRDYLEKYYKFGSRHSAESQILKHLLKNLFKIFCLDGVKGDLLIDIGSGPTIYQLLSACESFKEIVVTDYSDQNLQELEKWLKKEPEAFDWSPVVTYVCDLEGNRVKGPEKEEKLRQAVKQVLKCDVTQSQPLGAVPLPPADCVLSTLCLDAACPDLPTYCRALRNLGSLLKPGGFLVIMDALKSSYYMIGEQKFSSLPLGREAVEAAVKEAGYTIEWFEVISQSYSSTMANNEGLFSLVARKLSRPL
# Sequence of Cytochrome P450 2C9 (Homo sapiens) (P11712 whole entry, looked up): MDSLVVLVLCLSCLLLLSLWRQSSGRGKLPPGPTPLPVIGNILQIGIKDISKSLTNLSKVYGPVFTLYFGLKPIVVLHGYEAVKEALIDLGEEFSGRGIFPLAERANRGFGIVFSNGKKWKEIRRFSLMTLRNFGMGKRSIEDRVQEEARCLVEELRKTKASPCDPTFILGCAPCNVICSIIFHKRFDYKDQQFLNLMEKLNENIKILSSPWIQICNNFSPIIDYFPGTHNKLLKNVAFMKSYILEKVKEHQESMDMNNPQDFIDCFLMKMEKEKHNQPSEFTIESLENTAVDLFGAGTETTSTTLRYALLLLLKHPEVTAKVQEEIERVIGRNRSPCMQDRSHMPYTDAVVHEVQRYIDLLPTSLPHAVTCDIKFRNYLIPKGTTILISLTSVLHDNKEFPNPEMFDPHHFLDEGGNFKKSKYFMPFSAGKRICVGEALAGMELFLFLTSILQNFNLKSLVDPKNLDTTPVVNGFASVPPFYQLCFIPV
smiles,measurement,setting,value
O=S(=O)(Nc1cc(Cl)c(Oc2cnc3ccccc3c2)c(Cl)c1)c1ccc(Cl)cc1Cl,Potency,[1],3.01 µM (active)
same,activity,[2],-8.48%
same,Potency,[3],34.1 µM (active)
same,activity,[4],-47.5%
same,activity,[5],-24%
CN[C@H]1CC[C@@H](c2ccc(Cl)c(Cl)c2)c2ccccc21,outcome,Papain (Carica papaya),inactive
NCCCC(=O)O,outcome,Papain (Carica papaya),inactive
CCCc1ccc(OCC(=O)N(Cc2nc(-c3cccnc3)no2)C(C)C)cc1,Potency,[6],inactive
O=C(Nc1cc(C(F)(F)F)ccc1N1CCCCC1)c1ccncc1,Potency,[6],inactive
CC1OC(=O)C[C@@H]2C(C(=O)O)=CO[C@@H](O[C@H]3O[C@H](CO)[C@@H](O)[C@H](O)[C@H]3O)[C@H]12 (stereo partly specified),Potency,[7],inactive
same,Potency,[8],inactive
CCCCCCCCn1cc(CN(CC)CC)c2cc(-c3cnc(N)nc3)ccc21,Potency,[7],4.09 µM (active)
same,Potency,[8],3.25 µM (active)
CCC(C)C1NC(=O)C(Cc2ccccc2)NC(=O)C(CCCCCC(=O)C(O)CO)NC(=O)C2CCCCN2C1=O (stereo unspecified),Potency,[7],6.08 µM (active)
same,Potency,[8],2.16 µM (active)
CC(C)S(=O)(=O)c1ccc2nccc(Nc3ccc4scnc4c3)c2c1,Potency,[7],9.34 µM (active)
same,Potency,[8],10.5 µM (active)
O=C(NCCCNC(=O)c1ccc[nH]c1=O)c1cc(-c2ccccc2)on1,Potency,[7],8.33 µM (active)
same,Potency,[8],9.34 µM (active)
CN1CC[C@@H](c2c(O)cc(O)c3c(=O)cc(-c4ccc(C(F)(F)F)cc4Cl)oc23)[C@@H]1CO,Potency,[7],18.6 µM (active)
same,Potency,[8],16.6 µM (active)
CC(C)NCCCn1c(Sc2cc3c(cc2I)OCO3)nc2c(N)ncnc21,Potency,[7],0.365 µM (active)
same,Potency,[8],0.325 µM (active)
CC(=O)CC(=O)Nc1ccc(Cl)c(C(F)(F)F)c1,Potency,[7],20.5 µM (active)
same,Potency,[8],10.3 µM (active)
C1=Cc2ccccc2C(=C2CCN(CCCCc3nn[nH]n3)CC2)c2ccccc21,Potency,[7],inactive
same,Potency,[8],inactive
CN1CCC(NC(=O)c2cc(-c3c(O)cc(O)cc3Oc3ccc([N+](=O)[O-])cc3)on2)CC1,Potency,[7],0.23 µM (active)
same,Potency,[8],0.23 µM (active)
C=C(C)C(=O)OC1CC2(C)OC(=CC2=O)C(=C)CC2OC(=O)C(=C)C12 (stereo unspecified),Potency,[7],0.8 µM (active)
same,Potency,[8],0.253 µM (active)
C1=C/COCc2cc(ccc2OCCN2CCCC2)Nc2nccc(n2)-c2cccc(c2)COC/1,Potency,[7],325 nM (active) and 417 nM (active)
same,Potency,[8],258 nM (active) and 417 nM (active)
C=C1C(=O)O[C@H]2C1CCC(C)=C1C(=O)C=C(C)[C@@]12O (stereo partly specified),Potency,[7],20.5 µM (active)
same,Potency,[8],12.9 µM (active)
COc1ccccc1C(=O)Nc1cccc(NC(=O)c2cccc(C)c2)c1,Potency,[7],inactive
same,Potency,[8],inactive
C=C1C(=O)O[C@H]2C3=C(C)CCC[C@]3(C)C(=O)C[C@@H]12,Potency,[7],1.83 µM (active)
same,Potency,[8],1.29 µM (active)
C=CC(C)(O)CC/C=C(\C)C(=O)OC1C(O)C(CO)OC(OC(=O)C23CCC(C)(C)CC2C2=CCC4C5(C)CCC(OC6OC(COC7OCC(OC(C)=O)C(O)C7OC7OC(COC(C)=O)C(O)C(O)C7OC(C)=O)C(O)C(O)C6OC6OCC(O)C(O)C6O)C(C)(C)C5CCC4(C)C2(C)C(O)C3O)C1OC1OCC(OC2OCC(O)C(OC3OCC(O)C(O)C3O)C2O)C(O)C1O (stereo unspecified),Potency,[7],0.792 µM (active)
same,Potency,[8],1.25 µM (active)
COc1ccccc1S(=O)(=O)Nc1ccc2c(c1)CN(C)C(=O)N2,Potency,[7],1.83 µM (active)
same,Potency,[8],1.63 µM (active)
C[C@H](CN(C)C)Oc1nc(Nc2cc3cccc(Cl)c3cn2)cnc1C#N,Potency,[7],459 nM (active) and 934 nM (active)
same,Potency,[8],409 nM (active) and 934 nM (active)
C=C(C)C(=O)OC1CC(CO)CCC/C(CO)=C/C2OC(=O)C(=C)C21 (stereo unspecified),Potency,[7],2.53 µM (active)
same,Potency,[8],2.01 µM (active)
CC1CC(=O)C2=C(C1)C1OC1C1(O)C2C(=O)c2cccc(O)c2C1O (stereo unspecified),Potency,[7],inactive
same,Potency,[8],inactive
C/C(=C/C=C\C=C\Cc1cnco1)[C@@H](O)C(C)(C)C(N)=O,Potency,[7],inactive
same,Potency,[8],inactive
CCCCOC(=O)NS(=O)(=O)c1sc(CC(C)C)cc1-c1ccc(Cn2ccnc2)cc1,Potency,[7],23.5 µM (active)
same,Potency,[8],20.9 µM (active)
O=C(NCC1CCN(Cc2cccc(Cl)c2)CC1)[C@@H]1CCCN(c2ncnc3c2nc2n3CCCC2)C1,Potency,[7],inactive
same,Potency,[8],inactive
CC1(C)CCCC2(C)C1C(OC(=O)/C=C/C=C/C=O)C=C1COC(=O)C12O (stereo unspecified),Potency,[7],7.09 µM (active)
same,Potency,[8],3.55 µM (active)
O=C(Nc1nc2cc(C(F)(F)F)cc(NC3CC3)n2n1)c1cccnc1,Potency,[7],2.3 µM (active)
same,Potency,[8],1.83 µM (active)
C[C@@H]1CC[C@@]23CC[C@]4(C)[C@@](C=CC5[C@@]6(C)CC[C@H](O)C(C)(C)C6CC[C@]54C)(OC2=O)C3[C@H]1C (stereo partly specified),Potency,[7],inactive
same,Potency,[8],inactive
COC1=CC(=O)C[C@@H](C)[C@@]12Oc1c(Cl)c(OC)cc(OC)c1C2=O,Potency,[7],inactive
same,Potency,[8],inactive
C=C(COC(=O)C(O)C(O)CN)C12OC1C1(C)C(=CC2=O)C(O)C(O)CC1C (stereo unspecified),Potency,[7],inactive
same,Potency,[8],inactive
C=C(C)C(=O)O[C@H]1/C(C=O)=C\CC/C(CO)=C/[C@H]2OC(=O)C(=C)[C@@H]2[C@@H]1OC,Potency,[7],11.3 µM (active)
same,Potency,[8],2.53 µM (active)
C#Cc1cccc(Nc2nc3cc(C(=O)O)ccc3c3cncnc23)c1,Potency,[7],4.09 µM (active)
same,Potency,[8],2.58 µM (active)
O=C(/C=C/c1ccccc1O)O[C@@H]1O[C@H](CO)[C@@H](O)[C@H](O)[C@H]1O,Potency,[7],inactive
same,Potency,[8],inactive
C=C1C(=O)OC2/C=C(\C)CC3C=C(CC/C=C(\C)CCC12)C(=O)O3 (stereo unspecified),Potency,[7],12.7 µM (active)
same,Potency,[8],4.5 µM (active)
Cc1ccc(-c2ncccn2)c(C(=O)N2C[C@H](COc3ccc(F)cn3)CC[C@H]2C)c1,Potency,[7],inactive
same,Potency,[8],inactive
Cc1cc2c(cc1N1C(=O)c3cccc4c(CCCO)ccc(c34)C1=O)n(C)c(=O)n2C,Potency,[7],0.858 µM (active)
same,Potency,[8],0.608 µM (active)
CC(C)S(=O)(=O)Nc1ccc(F)c(C(=O)c2c[nH]c3ncc(-c4cccnc4)cc23)c1F,Potency,[7],4.09 µM (active)
same,Potency,[8],4.59 µM (active)
COC1CC(O[C@H]2CC[C@]3(C)C4CC[C@@]5(C)C(=O)[C@]4(CC[C@@H]3C2)CC[C@@H]5C2=CC(=O)OC2)OC(C)C1OC1OC(COC2OC(CO)C(O)C(O)C2O)C(O)C(O)C1O (stereo partly specified),Potency,[7],1.54 µM (active)
same,Potency,[8],2.75 µM (active)
